The values that follow come from PubChem BioAssay AID598 (SRMLSC, 2007).

In all, about 85,000 compounds went through this assay and about 5,100 (6%) were called active. This is one part of a sample in which actives are shown more often than they occur. Unmarked numbers belong to inactive results.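 Rule for the calls: active = viability at or below 40%; inactive = viability above 40%.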

The nature of this test: H69AR cell viability reduction – human, 86K library, primary screen (AID 598).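 Note: multidrug resistant small cell line overexpressing MRP-1 efflux transporter; 100% = mean luminescence of untreated control wells.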 As to conditions: H69AR lung tumor viability, ATP luminescence, 72 h; at 10 µM; stronger effect = lower value.
As to `Cc1nc2ccc(C(=O)O)cc2[nH]1`, the viability (in general, a read-out of living cells in per cent, often relative to untreated cells) is 91.7%. Take `CCCC(NS(=O)(=O)c1ccc(OC)cc1)C(=O)O` (stereo not given): the viability is 104%. For `Clc1ccc(Nc2nc(-c3cccs3)cs2)nc1`, the viability was 31.8% (active).

On to `Cc1ccc(OCc2nnc(NC(=O)OCC(C)C)s2)cc1`, for which the viability was 102%. `CCn1c(Cc2ccccc2)nnc1SCC(=O)Nc1ccccc1`: the viability is 90%. In the case of `CCCCCc1ccc(-c2ccc(C(=O)O)cc2)nc1`, the viability is 35.7% (active).

With `Cc1ccc(NC(=S)NC(NC(=O)Cc2cccc3ccccc23)C(Cl)(Cl)Cl)cc1` (stereo not given), the viability is 0.99% (active). Take `C=CCn1c(CSc2nc3ccccc3s2)nnc1SCC(=O)NCc1ccco1`: the viability is 54.6%.

As for `c1ccc(Nc2n[nH]nc2-c2ccccc2)cc1`, the viability is 94.2%. Take `Cc1cccc(C)c1NC(=O)CSc1nnc(-c2ccccc2)n1Cc1ccc2c(c1)OCO2`: the viability was 72.2%. In the case of `COc1ccccc1N1CCN(Cc2nnnn2CCc2ccccc2)CC1`, the viability is 102%. `CCn1nnnc1SCC(=O)c1ccc(C)cc1C`: the viability was 101%.

With `Cc1cc(Br)ccc1NC(=O)C1CCCO1` (stereo not given), the viability is 101%. Consider `COc1cc(OC)nc(NC(=O)CCl)n1`, for which the viability is 98.7%. As to `O=C(NCc1ccccc1)[C@@H]1CSC2c3ccccc3C(=O)N21` (stereo not given in full), the viability is 78.5%.

Turning to `CCSc1nnc(NC(=O)c2ccc(C)cc2)s1`, the viability was 103%. The figure for `Cn1cnc([N+](=O)[O-])c1Nc1ccccc1O` is 100%; for `COc1cc(S(=O)(=O)N(Cc2cccs2)C2CC2)ccc1-n1cnnn1` it is 68%; for `OC(COc1cccc(OCC(O)CN2CCCC2)c1)CN1CCCC1` (stereo not given) it is 99.3%.

As for `CCC(C)Sc1nc2c(c(=O)[nH]c(=O)n2C)n1CC(O)COc1cccc2ccccc12` (stereo not given), the viability is 30.7% (active).

Turning to `COc1cc(-c2nc(-c3ccncc3)no2)cc(OC)c1OC`, the viability is 88.6%.

Regarding `COc1ccc(OC)c(NC(=O)CN2CCN(C(=O)c3ccco3)CC2)c1`, the viability was 73.5%. For `O=C(Nc1ccc2c(c1)CCC2)c1cccc(S(=O)(=O)N2CCN(c3ccc(F)cc3)CC2)c1` the value was 79.3%; for `CN(C)CCSc1nc(N)c2c3c(sc2n1)COC(C)(C)C3`, 91.2%. Turning to `CC(=O)Nc1ccc(OCC(O)CN2CCN(c3ccccc3Cl)CC2)cc1` (stereo not given), the viability was 100%. Consider `CCCCN(CCCC)C(=O)CCS(=O)(=O)c1ccc2c(c1)n(C)c(=O)c(=O)n2C`, for which the viability is 70.2%. `CCc1ccc(CNC(=O)C2CCCN(c3nc4ccccc4o3)C2)cc1` (stereo not given): the viability was 92.4%.

In the case of `CCc1c(C)sc(NC(=O)c2cccs2)c1C(N)=O`, the viability is 99.7%. Consider `CN(C)S(=O)(=O)c1cccc(C(=O)Nc2cccnc2)c1`, for which the viability was 89.9%.

On to `O=C(NCC(=O)N(Cc1cccs1)C(C(=O)NC1CCCCC1)c1ccco1)c1cccs1` (stereo not given), for which the viability was 82.2%. With `CCN(CC)C(=O)CSc1nnc(-c2cccc(OC)c2)o1`, the viability was 76.1%. On to `Cc1cccc(NC(=O)CSc2nnc(NC(=O)CN3CCOCC3)s2)c1`, for which the viability is 79.3%. Take `C=C1c2cc(CC)ccc2NC(=O)N1c1ccc(C)cc1`: the viability is 91.4%. As for `Cn1c(C(=O)NCCN2CCc3ccccc3C2)cc2c(=O)[nH]c3ccccc3c21`, the viability was 61.7%.

`Cc1ccc2c(Cl)c(C(=O)NCCCn3ccnc3)sc2c1`: the viability is 88.9%. Consider `Cc1cc(C)c2c(n1)nn1c(N3CCOCC3)cc(C)nc21`, for which the viability was 72.3%. As for `CCC(C(=O)NCc1ccc(OC)cc1)n1nc(C)n2c(cc3occc32)c1=O` (stereo not given), the viability was 80.3%. The figure for `COCc1nc2ccccc2n1Cc1ccccc1Br` is 98.2%; for `CCOc1ccc2nc(NC(=O)CSc3nc4c(c(=O)n(C)c(=O)n4C)n3CC)sc2c1` it is 14.9% (active). In the case of `CC(c1ccco1)N(C(=O)Nc1ccccc1)C1CCCCC1` (stereo not given), the viability is 77.7%. As to `O=C(NC1CCCC1)C(c1ccccn1)N(C(=O)c1csnn1)C1CCCC1` (stereo not given), the viability is 81.2%. Consider `COCCn1c(C)cc(C2=NNC(=Nc3ccc(F)cc3)SC2)c1C`, for which the viability is 88.2%.

For `CCOC(=O)Cn1c(N)c(C(=O)OC)sc1=S`, the viability was 105%. `COc1ccc(-n2ncc3c(N4CCCc5ccccc54)ncnc32)cc1`: the viability is 100%.

Regarding `CC/C(O)=N\S(=O)(=O)c1ccc(N=NN(C)C)cc1`, the viability was 85.7%. Consider `COc1ccccc1N1CCN(C(=O)c2cn(-c3ccccc3)nc2-c2cccnc2)CC1`, for which the viability is 21.9% (active). Take `c1ccc(Nc2nc(-c3ccncc3)cs2)nc1`: the viability was 86.7%. With `COC(=O)c1ccc(CSc2nnc(NC(C)C)s2)cc1`, the viability was 98.2%. In the case of `CCOC(=O)C1C(=O)NCC1c1ccccc1` (stereo not given), the viability is 99.9%.

With `CC[C@]1(O)CC2CN(CCc3c([nH]c4ccccc34)[C@@](C(=O)OC)(c3cc4c(cc3OC)N(C=O)[C@H]3[C@@](O)(C(=O)OC)[C@H](OC(C)=O)[C@]5(CC)C=CCN6CC[C@]43[C@@H]65)C2)C1` (stereo not given in full), the viability was 31.9% (active). For the compound `COc1ccc(-c2cc(C(=O)NCc3ccco3)no2)cc1OC`, the viability is 100%. On to `COC(=O)CCSc1cc([N+](=O)[O-])cc2c1c(C1OCCS1)nn2-c1ccccc1` (stereo not given), for which the viability is 98.2%. Turning to `C/C(=C\C(=O)c1cccnc1)Nc1ccc(C)c(C)c1`, the viability was 93.1%. The figure for `CCc1ccc2c(c1)C1(NN=C(c3ccccc3)S1)C(=O)N2` (stereo not given) is 15.2% (active).

As for `O=C1CCCCC(=O)c2ccccc2N1`, the viability was 102%. As for `CCOC(=O)c1cc2cc(-c3c(C(=O)OCC)oc4cc(O)cc(O)c4c3=O)ccc2o1`, the viability was 16.6% (active). As for `O=C(NCC1CCC(C(=O)O)CC1)OCc1ccccc1` (stereo not given), the viability was 98.5%. For `CCC1(C)Cc2c(sc3[nH]c(=S)n(Cc4ccccc4)c(=O)c23)CO1` (stereo not given), the viability is 25% (active).

Consider `CCCc1nc2sc3c(c2c(=O)n1NC(=O)CCCl)CCCC3`, for which the viability was 36% (active). Turning to `CCOC(=O)c1cc2n(c1C)-c1ccccc1C2=O`, the viability was 90.3%.

For the compound `CCC(C(=O)NC1CCCC1)N(C(=O)c1snc(C(N)=O)c1N)c1ccc2c(c1)OCCO2` (stereo not given), the viability was 33.1% (active). The figure for `CCCCCN1CC(O)=C(c2ccccc2)C1=N` is 88.7%.

With `CCOC(=O)c1c(C)oc2ccc(OCC(=O)N(CC)CC)cc12`, the viability is 38.9% (active). `Cc1cc(C)c2cc(CN(Cc3nnnn3Cc3ccc(F)cc3)C3CCCC3)c(=O)[nH]c2c1`: the viability was 64.6%. Consider `Cc1cccc(-n2nc3c(c2NC(=O)c2ccc(Br)o2)CSC3)c1C`, for which the viability was 59.7%.

For the compound `Brc1ccc(-c2nnc(-c3ccccc3)o2)o1`, the viability is 90%. For `CCCCCCc1cc2cc(-c3nnc(-c4cccc(OC)c4)o3)c(=O)oc2cc1O`, the viability is 2.32% (active).

As to `CCOc1ccccc1C(=O)NC1CC2CCCC(C1)N2Cc1ccccc1` (stereo not given), the viability is 72.2%. With `O=C1CCCc2nn(-c3ccccc3)nc21`, the viability is 87.6%.

For `Cc1nnc(NC(=O)CSc2nccn2-c2cccc(C)c2C)s1`, the viability was 29.5% (active). As for `O=C(COc1ccc(Cl)cc1)NCCSc1ccccc1`, the viability is 95.3%. `COc1ccccc1NS(=O)(=O)N(C)C`: the viability was 104%.

Regarding `CCC1(CC)Cc2ccccc2-c2nc3ccccc3c(=O)n21`, the viability is 88.7%. Regarding `O=c1c(-c2ccc3c(c2)OCCO3)c(C(F)(F)F)oc2cc(O)cc(O)c12`, the viability is 39% (active). For `C=C(C)Cn1c(SCC(=O)NCc2ccco2)nc2sc3c(c2c1=O)CCC3` the value was 49.4%. Turning to `O=C(Nc1cc(-c2nn(CC(=O)N3CCCCC3)c(=O)c3ccccc23)ccc1N1CCOCC1)c1ccc(Cl)cc1`, the viability is 93.1%. Turning to `COc1ccc2[nH]c(=O)c(CN(Cc3nnnn3CCc3ccccc3)CC3CCCO3)cc2c1` (stereo not given), the viability is 67.1%. Consider `CCC(c1nnnn1Cc1ccco1)N(CCc1ccccc1)Cc1cc2ccc(OC)cc2[nH]c1=O` (stereo not given), for which the viability is 23.2% (active). For `CN(C)c1ccc(CNC2C3CC4CC(C3)CC2C4)cc1` (stereo not given) the value was 99.4%; for `COc1ccc(N2CCN(C(=O)CSc3ncnc4c3cnn4-c3ccc(OC)cc3)CC2)cc1`, 89.9%; for `CCOC(=O)c1sc(=S)n(-c2cccc(OC)c2)c1N`, 97.3%.

As for `Cc1cccc(C(=O)N2CCCN(C(=O)c3cccc(C)c3)CC2)c1`, the viability is 94.6%. Turning to `CC(=O)c1ccc(Oc2cc(C)nc(-n3nc(C)cc3C)n2)cc1`, the viability was 23.4% (active). The figure for `Cc1cc(C)n(-c2nnc(C)n2NC(=O)c2cccc(Cl)c2)n1` is 88.1%. On to `Cc1nn(C)c(C)c1S(=O)(=O)N1CCc2ccccc21`, for which the viability was 95.6%. Regarding `COCCOC(=O)C1=C(C)N=c2s/c(=C\c3cccs3)c(=O)n2C1c1cccs1` (stereo not given), the viability is 80.7%. Turning to `CCC(c1nnnn1C(C)(C)C)N(Cc1cc2cccc(C)c2n2nnnc12)C1CCCC1` (stereo not given), the viability is 78.9%. `CC(C)(C)C(=O)c1cnc(Nc2ccccc2)s1`: the viability was 55%. The figure for `N#C/C(=C(\O)CCl)c1nnc2n1CCCCC2` is 26.2% (active).

In the case of `Cc1ccc(S(=O)(=O)NC(=O)N2CCCC(C)(C)C2)cc1`, the viability was 91%.

Turning to `Cc1ccc(-c2cc(C(=O)NCC3CCCO3)c3ccccc3n2)o1` (stereo not given), the viability is 87.9%. The figure for `COc1ccc(C2CC(c3ccc(C)cc3)Nc3ncnn32)cc1` (stereo not given) is 91.5%; for `CCSc1nc(-c2ccc(OC)cc2)cc(-c2ccc(OC)cc2)c1C#N` it is 88%. As to `CCOc1ccc(Cn2nnc(C(=O)NCc3ccccc3)c2N)cc1`, the viability was 90.5%.

`N#Cc1c2c(c(N3CCN(CCO)CC3)n3c1nc1ccccc13)CCCC2`: the viability was 85.5%. The figure for `Cc1ccc(S(=O)(=O)/N=C(\CN2CCOCC2)N2CCOCC2)cc1` is 96.2%. For `CCC(=O)Nc1ccc(S(=O)(=O)NCC2CCCO2)cc1` (stereo not given) the value was 90.7%; for `COc1ccc(N(CC(=O)NC2CCCCC2)C(=O)CNC(=O)c2ccco2)c(OC)c1`, 97.8%; for `Cc1cc2nc(SCCN3CCOCC3)[nH]c2cc1C`, 109%. For the compound `Cc1cccc(NC(=O)C2CC(=O)OC23CCCC3)c1` (stereo not given), the viability is 102%.
